Measurements from the supplement of paper PMC13380429.

Experiments:
[1] = test system: Vero E6 infected with SARS-CoV-2; assay: morphology score (similarity to uninfected cells); higher = more like uninfected cells; conditions: 24 h
[2] = test system: Vero E6 infected with SARS-CoV-2; assay: SARS-CoV-2 infection rate relative to infected DMSO; higher = more infection, active = 60 or less; conditions: 24 h

Row | Structure (SMILES) | morphology score [1] | SARS-CoV-2 infection rate [2]
1 | CC(C)N(CCC(C(N)=O)(c1ccccc1)c1ccccn1)C(C)C (stereo unspecified) [disopyramide] (10 µM) | 0.157 | 104% (inactive)
2 | Cc1ncc(-c2csc(N=C(N)N)n2)[nH]1 [zaltidine] (10 µM) | 0.0534 | 106% (inactive)
3 | C[C@]12CC[C@@H](O)C[C@H]1CC[C@@H]1[C@@H]2CC[C@]2(C)C(=O)CC[C@@H]12 [3-alpha-hydroxy-5-beta-androstan-17-one] (10 µM) | 0.223 | 102% (inactive)
4 | N#Cc1ccc2[nH]cc(CCCCN3CCN(c4ccc5oc(C(N)=O)cc5c4)CC3)c2c1 [vilazodone] (0.833333 µM) | 0.0471 | 102% (inactive)
5 | C[C@]12CC[C@@H]3c4ccc(O)cc4CC[C@H]3[C@@H]1CC[C@@H]2OC(=O)CCC1CCCC1 [estradiol-cypionate] (10 µM) | -0.002 | 99% (inactive)
6 | C[C@]12C/C(=C/O)C(=O)C[C@@H]1CC[C@@H]1[C@@H]2CC[C@@]2(C)[C@H]1CC[C@]2(C)O [Oxymetholone] (10 µM) | -0.162 | 120% (inactive)
7 | c1ccc(-c2ccc(C(c3ccccc3)n3ccnc3)cc2)cc1 (stereo unspecified) [bifonazole] (10 µM) | 0.407 | 79% (inactive)
8 | CN1C(=O)C(F)=C[C@]2(C)[C@H]3CC[C@]4(C)[C@@H](C(=O)NCc5nc6cccnc6[nH]5)CC[C@H]4[C@@H]3CC[C@@H]12 (10 µM) | 0.0239 | 100% (inactive)
9 | Oc1nc(-c2ccc(C(F)(F)F)cc2)nc2c1CSCC2 (0.833333 µM) | 0.149 | 94% (inactive)
10 | NCCc1c[nH]c2ccc(C(N)=O)cc12 [5-carboxamidotryptamine] (10 µM) | 0.0259 | 103% (inactive)
11 | NS(=O)(=O)c1cc(C(=O)O)cc(N2CCCC2)c1Oc1ccccc1 [piretanide] (10 µM) | 0.0293 | 110% (inactive)
12 | O=C(Cn1ccnc1[N+](=O)[O-])NCc1ccccc1 [benznidazole] (10 µM) | 0.0566 | 112% (inactive)
13 | CCOc1ccccc1-n1c(C(C)N2CCN(C(=O)COc3ccc(Cl)cc3)CC2)nc2ccccc2c1=O (stereo unspecified) [erastin] (0.833333 µM) | -0.0506 | 86% (inactive)
14 | Nc1nc2[nH]cc(CCc3ccc(C(=O)N[C@@H](CCC(=O)O)C(=O)O)cc3)c2c(=O)[nH]1 [pemetrexed] (10 µM) | -0.15 | 121% (inactive)
15 | O=C(O)CCCCN(CCc1ccccc1OCc1ccc(CCc2ccccc2)cc1)Cc1ccc(C(=O)O)cc1 [cinaciguat] (10 µM) | -0.0659 | 102% (inactive)
16 | COc1ccc(-c2ccc(=N)n(CCCC(=O)O)n2)cc1 [gabazine] (10 µM) | -0.176 | 103% (inactive)
17 | CN1c2c([nH]c(N)nc2=O)NC[C@@H]1CNc1ccc(C(=O)N[C@@H](CCC(=O)O)C(=O)O)cc1 [metafolin] (10 µM) | 0.0144 | 115% (inactive)

Row | Structure (SMILES) | morphology score [1] | SARS-CoV-2 infection rate [2]
18 | Cc1ccc(S(=O)(=O)n2c(N)nc3ccccc32)cc1 (10 µM) | -0.0202 | 108% (inactive)
19 | O=C(Oc1cccc2cccnc12)c1ccccc1 [benzoxiquine] (10 µM) | 0.116 | 97% (inactive)
20 | C[C@@H]1CC[C@@]2(OC1)O[C@H]1C[C@H]3[C@@H]4CC=C5C[C@@H](O[C@@H]6O[C@H](CO)[C@@H](O[C@@H]7O[C@@H](C)[C@H](O)[C@@H](O)[C@H]7O)[C@H](O)[C@H]6O[C@@H]6O[C@@H](C)[C@H](O)[C@@H](O)[C@H]6O)CC[C@]5(C)[C@H]4CC[C@]3(C)[C@H]1[C@@H]2C [dioscin] (10 µM) | 0.0193 | 101% (inactive)
21 | O=C(Nc1cc(C(F)(F)F)cc(C(F)(F)F)c1)Nc1c(Br)cc(Br)cc1-c1nnn[nH]1 (10 µM) | 0.192 | 104% (inactive)
22 | CC(=O)O[C@H]1CC[C@@]2(C)C(=CC[C@@H]3[C@@H]2CC[C@]2(C)C(c4cccnc4)=CC[C@@H]32)C1 [abiraterone-acetate] (10 µM) | -0.0503 | 112% (inactive)
23 | CC(=O)NCCCS(=O)(=O)O [acamprosate] (10 µM) | 0.0831 | 102% (inactive)
24 | c1ccc(COCCCc2c[nH]cn2)cc1 [proxyfan] (10 µM) | -0.149 | 115% (inactive)
25 | C[n+]1cccc(C(=O)[O-])c1 [trigonelline] (0.833333 µM) | 0.0676 | 108% (inactive)
26 | CN1[C@@H]2CC[C@H]1C[C@@H](OC(=O)N1Cc3ccccc3NC1=O)C2 (10 µM) | 0.0635 | 108% (inactive)
27 | N#CCC(=O)c1ccccc1 (10 µM) | 0.0172 | 112% (inactive)
28 | CCC(=O)NO (10 µM) | 0.00785 | 112% (inactive)
29 | CNc1ncnc2c1ncn2[C@@H]1O[C@H](CO)[C@@H](O)[C@H]1O [N6-methyladenosine] (10 µM) | -0.0577 | 100% (inactive)
30 | O=C(O)C1=C[C@@H](O)[C@@H](O)[C@H](O)C1 [shikimic-acid] (10 µM) | 0.0235 | 108% (inactive)
31 | CC1=C(C(=O)O)N2C(=O)[C@@H](NC(=O)[C@H](N)c3ccccc3)[C@H]2SC1 [cephalexin] (10 µM) | 0.0139 | 112% (inactive)
32 | CN=C(N)NCCC[C@H](N)C(=O)O [L-monomethylarginine] (10 µM) | 0.197 | 97% (inactive)
33 | Cc1nc2ccccc2n1Cc1ccc(Cl)cc1 [chlormidazole] (10 µM) | -0.099 | 118% (inactive)
